Test results reported in PubChem BioAssay (Tox21).
Inconclusive results are not listed. Calls of active or inactive are those of the source. Unless noted, calls follow the shape of the full dose curve.

Tests used:
[1] = molecular target: Acetylcholinesterase (Homo sapiens) (UniProt P22303); test: Acetylcholinesterase (AChE) small molecule antagonists: enzyme-based qHTS assay (AID 1347397); conditions: Potency: AChE enzyme activity inhibition; outcome: AChE enzyme activity inhibition; also: nearly all actives have a fitted effect of over 55% in size
Acetylcholinesterase (Homo sapiens), sequence (P22303 whole entry, looked up): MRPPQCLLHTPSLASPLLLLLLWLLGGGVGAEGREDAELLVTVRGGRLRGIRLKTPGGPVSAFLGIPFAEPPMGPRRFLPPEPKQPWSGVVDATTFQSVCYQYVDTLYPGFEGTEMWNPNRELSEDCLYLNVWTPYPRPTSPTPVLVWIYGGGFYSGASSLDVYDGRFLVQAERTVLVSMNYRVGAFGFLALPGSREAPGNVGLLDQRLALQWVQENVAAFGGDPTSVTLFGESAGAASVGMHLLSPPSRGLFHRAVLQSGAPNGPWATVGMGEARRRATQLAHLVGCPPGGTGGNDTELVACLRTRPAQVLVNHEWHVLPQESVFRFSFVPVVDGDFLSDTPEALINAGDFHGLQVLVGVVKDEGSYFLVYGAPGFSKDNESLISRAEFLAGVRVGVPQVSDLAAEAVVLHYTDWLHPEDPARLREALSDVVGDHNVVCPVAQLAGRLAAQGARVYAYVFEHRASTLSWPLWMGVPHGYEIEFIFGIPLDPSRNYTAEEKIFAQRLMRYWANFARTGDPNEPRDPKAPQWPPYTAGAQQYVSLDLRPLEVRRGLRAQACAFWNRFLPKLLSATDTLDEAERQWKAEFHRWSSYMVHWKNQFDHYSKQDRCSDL
Procedure, shortened: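 Recombinant human AChE, dispensed at 50 mU/mL, was preincubated with Tox21 10K compounds or DMSO vehicle for 30 min at room temperature. DTNB plus acetylthiocholine was then added, and thiocholine was measured colorimetrically after a further 10 min.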

[2] = molecular target: Acetylcholinesterase (Homo sapiens) (UniProt P22303); test: Acetylcholinesterase (AChE) small molecule antagonists: fluorescence cell-based qHTS assay (AID 1347398); conditions: Potency: AChE activity; outcome: AChE activity; also: nearly all actives have a fitted effect of over 50% in size
Procedure, shortened: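 Human SH-SY5Y cells were plated overnight at 37 C, exposed to compound for 30 min at 37 C, 5% CO2, then given acetylthiocholine plus Thiolite Green for 40 min at room temperature; thiocholine fluorescence (Ex/Em 490/520 nm) reports endogenous AChE activity.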

[3] = molecular target: Acetylcholinesterase (Homo sapiens) (UniProt P22303); test: Acetylcholinesterase (AChE) small molecule antagonists: enzyme-based qHTS assay with human liver microsomes (AID 1347399); conditions: Potency: qHTS inhibition; outcome: qHTS inhibition; also: nearly all actives have a fitted effect of over 60% in size
Procedure, shortened: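 Recombinant human AChE (50 mU/mL in the enzyme mix) and human liver microsomes (0.25 mg/mL final) were preincubated with compound and NADPH (0.25 mg/mL final) for 30 min at 37 C. Acetylthiocholine/DTNB was then added; thiocholine was read colorimetrically after 10 min at room temperature.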

[4] = molecular target: Acetylcholinesterase (Homo sapiens) (UniProt P22303); test: Acetylcholinesterase (AChE) small molecule antagonists: colormetric cell-based qHTS assay (AID 1347395); also: nearly all actives have a fitted effect of over 30% in size
Procedure, shortened: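 Cells (SH-SY5Y, 2,000 per well) are seeded and left overnight at 37 C. Compound is added for 30 min, then DTNB and acetylthiocholine for a further 90 min at 37 C before absorbance-based thiocholine detection.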

[5] = qHTS assay for small molecule agonists of the p53 signaling pathway (AID 651631); also: nearly all actives have a fitted effect of over 15% in size
Procedure, shortened: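 Agonist mode screen using a stably integrated beta-lactamase gene under p53 response elements in HCT-116 cells. Compound exposure lasts 16 h at 37 °C; fluorescence intensity is measured following 2 h FRET substrate loading.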

[6] = qHTS assay for small molecules that induce genotoxicity in human embryonic kidney cells expressing luciferase-tagged ATAD5 (AID 651632; active = well fitted curve in the direction sought with a large enough effect in the repeat runs; an effect the other way counts as inactive or inconclusive; also: nearly all actives have a fitted effect of over 15% in size)
Procedure, shortened: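 Luminescent reporter readout, HEK293T ATAD5-luc line: 16 hr drug exposure (37C, 5% CO2) followed by Amplite, 30 min RT.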

[7] = qHTS assay for small molecule agonists of the p53 signaling pathway - cell viability (AID 651633);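 also: p53RE-bla HCT reporter cells with a stable beta-lactamase p53 reporter; series mostly up to about 83 µM; nearly all actives have a fitted effect of over 30% in size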
Procedure, shortened: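 p53RE-bla cells, seeded at 4,000 per well and rested 5 h at 37 C/5% CO2, received compounds in DMSO for 16 h at 37 C. CellTiter-Glo was then added, and luminescence was read after 30 min at room temperature to gauge cytotoxicity.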

[8] = qHTS assay for small molecules that induce genotoxicity in human embryonic kidney cells expressing luciferase-tagged ATAD5 - cell viability (AID 651634); also: nearly all actives have a fitted effect of over 25% in size
Procedure, shortened: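 Viability read: CellTiter-Fluor fluorescence, 30 min at 37C. Cells: HEK293T, luciferase-tagged ATAD5. Exposure: 15.5 hr, 37C, 5% CO2, compound or DMSO vehicle.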

[9] = qHTS assay for small molecule disruptors of the mitochondrial membrane potential - cell viability (AID 720634);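 also: human HepG2 liver cancer cells; series mostly up to about 83 µM; nearly all actives have a fitted effect of over 20% in size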
Procedure, shortened: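 HepG2, 1 hr compound, 37 C. ATP luminescence via CellTiter-Glo, 30 min RT, same well as m-MPI.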

[10] = qHTS assay for small molecule disruptors of the mitochondrial membrane potential (AID 720635; active = well fitted curve in the direction sought with a large enough effect in the repeat runs; an effect the other way counts as inactive or inconclusive)
Procedure, shortened: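 HepG2 cells (2,000/well) attached overnight at 37C, then took compound for 1 hr at 37C, 5% CO2. Mito-MPS dye was added for 30 min; fluorescence was read at 490/535 nm (monomers) and 540/590 nm (aggregates).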

[11] = qHTS assay to test for compound auto fluorescence at 590 nm (red) in HepG2 cells (AID 720674; active = well fitted curve in the direction sought with a large enough effect in the repeat runs; an effect the other way counts as inactive or inconclusive)
Procedure, shortened: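 Rose Bengal sodium served as the red fluorophore standard. HepG2 monolayers (overnight attachment, MEM with 10% FBS) were exposed to test compounds for 1 hr at 37 C and read at Ex 540/Em 590 nm.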

[12] = qHTS assay to test for compound auto fluorescence at 535 nm (green) in HepG2 cells (AID 720675; active = well fitted curve in the direction sought with a large enough effect in the repeat runs; an effect the other way counts as inactive or inconclusive)
[13] = qHTS assay to test for compound auto fluorescence at 460 nm (blue) in HEK293 cells (AID 720678; active = well fitted curve in the direction sought with a large enough effect in the repeat runs; an effect the other way counts as inactive or inconclusive)
Procedure, shortened: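 HEK293, 2,000 cells/well, 10% dialyzed FBS; attach 4-5 hr 37C; pin compound or DMSO; o/n 37C/5% CO2; fluorescence 405/460 nm; triamterene-equivalent units.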

[14] = qHTS assay to test for compound auto fluorescence at 590 nm (red) in HEK293 cells (AID 720679; active = well fitted curve in the direction sought with a large enough effect in the repeat runs; an effect the other way counts as inactive or inconclusive)
Procedure, shortened: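 Intensity at 540nm excitation and 590nm emission is reported as Rose Bengal sodium-equivalent autofluorescence. Measurements followed overnight exposure (37C, 5% CO2) of HEK293 cells, 2,000 per well, to 23 nL compound.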

[15] = qHTS assay to test for compound auto fluorescence at 535 nm (green) in HEK293 cells (AID 720680; active = well fitted curve in the direction sought with a large enough effect in the repeat runs; an effect the other way counts as inactive or inconclusive)
[16] = qHTS assay to test for compound auto fluorescence at 460 nm (blue) in HEK293 cell free culture (AID 720681; active = well fitted curve in the direction sought with a large enough effect in the repeat runs; an effect the other way counts as inactive or inconclusive)
Procedure, shortened: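 Test compounds were pinned into cell-free culture medium (DMEM with 10% FBS) and fluorescence was read directly at Ex/Em 405/460 nm. Signals were expressed as fluorescence equivalents of triamterene, with DMSO vehicle as control.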

[17] = qHTS assay to test for compound auto fluorescence at 535 nm (green) in HEK293 cell free culture (AID 720682; active = well fitted curve in the direction sought with a large enough effect in the repeat runs; an effect the other way counts as inactive or inconclusive)
Procedure, shortened: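 No cells present: wells hold DMEM supplemented with 10% FBS, into which compound or vehicle is pinned. Green emission is then recorded (485 nm excitation, 535 nm emission) and scaled to fluorescein.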

[18] = qHTS assay to test for compound auto fluorescence at 590 nm (red) in HEK293 cell free culture (AID 720683; active = well fitted curve in the direction sought with a large enough effect in the repeat runs; an effect the other way counts as inactive or inconclusive)
Procedure, shortened: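 Tox21 10K library compounds were pinned into cell-free DMEM with 10% FBS and fluorescence was read at excitation 540 nm. Activity is expressed as Rose Bengal sodium equivalency.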

[19] = qHTS assay to test for compound auto fluorescence at 590 nm (red) in HepG2 cell free culture (AID 720684; active = well fitted curve in the direction sought with a large enough effect in the repeat runs; an effect the other way counts as inactive or inconclusive)
Procedure, shortened: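 Red fluorescence (540 nm excitation, 590 nm emission) was measured after compound transfer into cell-free MEM supplemented with 10% FBS. Values are equivalencies against Rose Bengal sodium.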

[20] = qHTS assay to test for compound auto fluorescence at 460 nm (blue) in HepG2 cell free culture (AID 720685; active = well fitted curve in the direction sought with a large enough effect in the repeat runs; an effect the other way counts as inactive or inconclusive)
Procedure, shortened: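 Compound (23 nL) or DMSO pinned into cell-free MEM with 10% FBS; blue fluorescence read at 405/460 nm excitation/emission, expressed as auto-fluorescence equivalency to triamterene.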

[21] = qHTS assay to test for compound auto fluorescence at 535 nm (green) in HepG2 cell free culture (AID 720686; active = well fitted curve in the direction sought with a large enough effect in the repeat runs; an effect the other way counts as inactive or inconclusive)
[22] = qHTS assay to test for compound auto fluorescence at 460 nm (blue) in HepG2 cells (AID 720687; active = well fitted curve in the direction sought with a large enough effect in the repeat runs; an effect the other way counts as inactive or inconclusive)
Procedure, shortened: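 Cells (2,000/well in MEM with 10% FBS) attached overnight at 37 C, then were exposed to compound or DMSO for 1 hr at 37 C, 5% CO2. Fluorescence read at Ex/Em 405/460 nm, expressed as triamterene-equivalent signal.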

[23] = qHTS assay to identify small molecule antagonists of the glucocorticoid receptor (GR) signaling pathway - cell viability counter screen (AID 720693; active = well fitted curve in the direction sought with a large enough effect in the repeat runs; an effect the other way counts as inactive or inconclusive; also: nearly all actives have a fitted effect of over 55% in size)
[24] = qHTS assay for identifying genotoxic compounds that show differential cytotoxicity against isogenic chicken DT40 cell lines with known DNA damage response pathways - wild type cell line (AID 743012; active = well fitted curve in the direction sought with a large enough effect in the repeat runs; an effect the other way counts as inactive or inconclusive; also: nearly all actives have a fitted effect of over 60% in size)
Procedure, shortened: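 First, wild type DT40 cells were plated at 300 per well and equilibrated about 0.5 h at 37 C/5% CO2. Next, compounds in DMSO were added and exposure lasted 40 h. Finally, CellTiter-Glo was added for 30 min at room temperature and luminescence recorded.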

[25] = qHTS assay for identifying genotoxic compounds that show differential cytotoxicity against isogenic chicken DT40 cell lines with known DNA damage response pathways - Rev3 mutant cell line (AID 743014; active = well fitted curve in the direction sought with a large enough effect in the repeat runs; an effect the other way counts as inactive or inconclusive; also: nearly all actives have a fitted effect of over 55% in size)
[26] = qHTS assay for identifying genotoxic compounds that show differential cytotoxicity against isogenic chicken DT40 cell lines with known DNA damage response pathways - Rad54/Ku70 mutant cell line (AID 743015; active = well fitted curve in the direction sought with a large enough effect in the repeat runs; an effect the other way counts as inactive or inconclusive; also: nearly all actives have a fitted effect of over 60% in size)
[27] = qHTS assay to identify small molecule antagonists of the androgen receptor (AR) signaling pathway - cell viability counter screen (AID 743033; active = well fitted curve in the direction sought with a large enough effect in the repeat runs; an effect the other way counts as inactive or inconclusive; also: nearly all actives have a fitted effect of over 45% in size)
[28] = qHTS assay to identify small molecule antagonists of the androgen receptor (AR) signaling pathway using the MDA cell line - cell viability counter screen (AID 743041; active = well fitted curve in the direction sought with a large enough effect in the repeat runs; an effect the other way counts as inactive or inconclusive; also: nearly all actives have a fitted effect of over 45% in size)
Procedure, shortened: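 MDA-kb2 AR-luc human breast carcinoma cells (MMTV-luciferase, AR/GR responsive) were treated with compounds plus R1881 agonist for 16 h at 37 °C. Viability was read as CellTiter-Fluor fluorescence in the same wells as the reporter assay.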

[29] = tested on: thyroid hormone receptor (rat, GH3 cells); test: qHTS assay to identify small molecule agonists of the thyroid receptor (TR) signaling pathway (AID 743066)
[30] = qHTS assay to identify small molecule antagonists of the estrogen receptor alpha (ER-alpha) signaling pathway - cell viability counter screen (AID 743074);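 also: HEK293 cells carrying ER-alpha-UAS-bla reporter stimulated with 17beta-estradiol; nearly all actives have a fitted effect of over 45% in size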
[31] = qHTS assay to identify small molecule antagonists of the estrogen receptor alpha (ER-alpha) signaling pathway using the BG1 cell line - cell viability counter screen (AID 743081; active = well fitted curve in the direction sought with a large enough effect in the repeat runs; an effect the other way counts as inactive or inconclusive;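 also: compound given together with 17beta-estradiol as the ER stimulus; series mostly up to about 70 µM; nearly all actives have a fitted effect of over 45% in size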)
Aromatase (Homo sapiens) = Aromatase (Homo sapiens) (UniProt P11511); test: qHTS assay to identify aromatase inhibitors (AID 743083; active = well fitted curve in the direction sought with a large enough effect in the repeat runs; an effect the other way counts as inactive or inconclusive; also: series mostly up to about 70 µM; nearly all actives have a fitted effect of over 55% in size)
Aromatase (Homo sapiens), sequence (P11511 whole entry, looked up): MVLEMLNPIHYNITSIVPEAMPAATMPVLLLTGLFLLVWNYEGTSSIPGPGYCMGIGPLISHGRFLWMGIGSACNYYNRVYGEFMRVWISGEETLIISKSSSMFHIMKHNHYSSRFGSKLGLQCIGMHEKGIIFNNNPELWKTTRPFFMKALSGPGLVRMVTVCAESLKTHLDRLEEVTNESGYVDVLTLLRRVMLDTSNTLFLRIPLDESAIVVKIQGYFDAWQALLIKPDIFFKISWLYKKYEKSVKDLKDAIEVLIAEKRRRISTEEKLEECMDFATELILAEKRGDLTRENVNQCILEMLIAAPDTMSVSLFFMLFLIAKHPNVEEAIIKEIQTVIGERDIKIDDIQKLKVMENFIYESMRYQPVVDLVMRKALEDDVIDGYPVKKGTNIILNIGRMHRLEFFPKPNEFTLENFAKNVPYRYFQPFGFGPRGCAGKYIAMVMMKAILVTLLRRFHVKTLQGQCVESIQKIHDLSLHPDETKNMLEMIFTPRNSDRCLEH

[32] = qHTS assay to identify aromatase inhibitors - cell viability counter screen (AID 743084; active = well fitted curve in the direction sought with a large enough effect in the repeat runs; an effect the other way counts as inactive or inconclusive)
[33] = qHTS assay to identify small molecule that activate the aryl hydrocarbon receptor (AhR) signaling pathway - cell viability counter screen (AID 743086; active = well fitted curve in the direction sought with a large enough effect in the repeat runs; an effect the other way counts as inactive or inconclusive)
Procedure, shortened: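 HepG2-AhR-luc (HG2L7.5c1) cells, 4000/well, were preincubated 5 h at 37C, exposed to compound in qHTS format for 24 hr at 37C, then given CellTiter-Fluor for 30 min; viability was read as fluorescence in the reporter wells.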
% is scaled to controls: 0 for no effect and ±100 for the full control effect.

CN1CCN(c2c(F)cc3c(=O)c(C(=O)O)cn4c3c2OCN4C)CC1
inactive: activity change, negative = inhibition [1] 0.0377% [at 23.6 µM] | activity change, negative = inhibition [2] 5.01% [at 23.8 µM] | activity change, negative = inhibition [3] -0.167% [at 23.6 µM]

OCCOCCOCCOCCO
inactive: Potency [4] | Potency [2] | Potency [3]

CCC1(C)CC(=O)NC1=O (stereo not given)
inactive: Potency [1] | Potency [2] | Potency [3]

CCN(Cc1cccc(S(=O)(=O)O)c1)c1ccccc1
inactive: Potency [4] | Potency [2] | Potency [3]

COc1cc(/C=C/C(=O)CC(=O)/C=C/c2ccc(O)c(OC)c2)ccc1O
inactive: Potency [4] | Potency [2] | Potency [3]

CC(C)(C)c1cccc(O)c1
inactive: Potency [1] | Potency [2] | Potency [3]

NC(N)=NC(N)=NCCc1ccccc1
inactive: Potency [4] | Potency [2] | Potency [3]

CCCCCCCCOC(=O)c1ccc(O)cc1
inactive: Potency [4] | Potency [2] | Potency [3]

CN(C)c1cc(NC(=O)CNC(C)(C)C)c(O)c2c1C[C@H]1C[C@H]3[C@H](N(C)C)C(=O)C(C(N)=O)=C(O)[C@@]3(O)C(=O)C1=C2O
inactive: Potency [4] | Potency [2] | Potency [3]

OCC1CC=CCC1 (stereo not given)
inactive: Potency [4] | Potency [2] | Potency [3]

CCN1CCCC(OC(=O)C(c2ccccc2)c2ccccc2)C1 (stereo not given)
inactive: Potency [1] | Potency [2] | Potency [3]

C=CC(O)CCCCC (stereo not given)
inactive: Potency [4] | Potency [2] | Potency [3]

C=C(C)CC(C)(C)C
inactive: Potency [4] | Potency [2] | Potency [3]

CC(C)(O)c1ccc(CNC(=O)c2cccnc2Oc2ccc3nonc3c2)cc1
inactive: Potency [4] | Potency [2] | Potency [3]

CCCCC(CC)C(=O)OCCOCCOCCOC(=O)C(CC)CCCC (stereo not given)
inactive: Potency [4] | Potency [2] | Potency [3]

CCCCCCCCCCCCCCCC(=O)OC
inactive: activity change, negative = inhibition [1] -0.557% [at 23.6 µM] | activity change, negative = inhibition [2] 2.99% [at 23.8 µM] | activity change, negative = inhibition [3] 0.243% [at 23.6 µM]

CC1(C)[C@H]2CC[C@]1(C)C(=O)C2
inactive: Potency [4] | Potency [2] | Potency [3]

CC(C)C(=O)Nc1ccc([N+](=O)[O-])c(C(F)(F)F)c1
inactive: Potency [1] | Potency [2] | Potency [3]

O=c1c(-c2ccc(O)cc2)coc2cc(O)cc(O)c12
inactive: Potency [4] | Potency [2] | Potency [3]

CC(C)(C)NCC(O)c1cc(O)cc(O)c1 (stereo not given)
inactive: Potency [4] | Potency [2] | Potency [3]

CNC(C)Cc1ccccc1 (stereo not given)
inactive: Potency [5] | Potency [6] | Potency [7] | Potency [8] | Potency [9] | Potency [10] | outcome [11] | Potency [12] | Potency [13] | outcome [14] | Potency [15] | Potency [16] | Potency [17] | outcome [18] | outcome [19] | Potency [20] | Potency [21] | Potency [22] | Potency [23] | Potency [24] | Potency [25] | Potency [26] | Potency [27] | Potency [28] | Potency [29] | Potency [30] | Potency [31] | Potency (Aromatase (Homo sapiens)) | Potency [32] | Potency [33]
